Screening results deposited in PubChem by National Center for Advancing Translational Sciences (NCATS).
HCV inhibitor – qHTS Assay for Inhibitors of Hepatitis C Virus (HCV); Huh7.5.1 HCVcc-Cre infection, luciferase reporter, 44 h; Potency, µM (doses to about 41.8 µM), without a hit: at the top dose activity change, negative = inhibition, actives largely listed as inhibitors; actives 3.4% (n = 340,000); further: potency means the concentration at half of the fitted maximal effect
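A cell-based infection assay in which seeded cells (1,000 per well) receive test compound after 4 h, are inoculated with HCVcc-Cre at approximately 0.5 moi, and are incubated 44 h before luminescence detection.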
Pf growth 48h – Primary qHTS for delayed death inhibitors of the malarial parasite plastid, 48 hour incubation; P. falciparum luciferase growth in erythrocytes, 48 h; Potency, µM (doses to about 28.7 µM), for inactives: top-dose activity change, negative = inhibition, usual class: inhibitors; actives 5.9% (n = 310,000); further: potency means the concentration at half of the fitted maximal effect
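A one-generation exposure of luciferase-tagged malaria parasites in RPMI 1640/Albumax erythrocyte culture, 37 C and 5% CO2. Inhibition is inferred from decreased luminescence after adding detection reagent.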
LASV entry inh – qHTS for Inhibitors of binding or entry into cells for Lassa Virus | Potency, µM (top dose mostly 37.9 µM), for inactives: at the top dose activity change, negative = inhibition, usual class: inhibitors | actives 1.2% (n = 300,000) | AID 540256, 2011 | Lassa virus pseudotype entry inhibition, cell reporter; calls by dose curve; tested in HEK293 cells; further: potency means the concentration at half of the fitted maximal effect; nearly all actives have a fitted effect of over 50% in size
HCMV inh – qHTS Assay for inhibitors of the human cytomegalovirus (HCMV); HFF cells, HCMV-luciferase reporter, 72 h; active compounds read low; activity change, negative = inhibition, % at 57.5 µM; actives 4.5% (n = 410,000); AID 1259415, 2018; in the data active means activity change below about -60%; inconclusive means no clear call, values can overlap the other calls; inactive means above about -39%
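Screen run at 2 compound doses on HFFs infected with reporter HCMV, MOI 1 PFU/cell. Luciferase activity from cell lysates at 72 h post infection gave inhibition relative to buffer-only and Salinomycin wells.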
Marburg entry inh – qHTS for inhibitors of binding or entry into cells for Marburg Virus. Marburg virus pseudotyped entry inhibition, cell reporter. Potency, µM (doses to about 37.8 µM), for inactives: top-dose activity change, negative = inhibition, hits mostly inhibitors. actives 1.8% (n = 300,000); calls by dose curve; tested in HEK293 cells; further: potency means the concentration at half of the fitted maximal effect
Pf growth 96h – Primary qHTS for delayed death inhibitors of the malarial parasite plastid, 96 hour incubation; P. falciparum luciferase reporter growth, 96 h; Potency, µM (titrated, usually from 28.7 µM), for inactives: at the top dose activity change, negative = inhibition, most hits filed as inhibitors; actives 6.9% (n = 320,000); AID 504834, 2011; further: potency means the concentration at half of the fitted maximal effect
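Two parasite generations (96 h, 37 C, 5% CO2) of compound exposure in infected erythrocytes (0.05% parasitemia, 2% hematocrit). Luciferase-reporter P. falciparum; decreased luminescence indicates inhibited growth, aimed at apicoplast-acting delayed death.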
* marks the source's active call; other numbers are inactive results; ? = inconclusive; / = no result given; [ ] = another dose, or the depositor's remark. Only some compounds are listed: those with a hit (about 14% of all), similar ones and a draw of the others. Unless noted, the call rests on the fitted dose curve; in most records, active means well fitted inhibition curve with a large enough effect; inconclusive means small, poorly fitted or top-dose-only effect, or another doubt; inactive means no such curve, though single readings can be large or run the other way. On the % scale 0 is the no-effect control and ±100 the full control effect.

SMILES	HCV inhibitor	Pf growth 48h	LASV entry inh	HCMV inh	Marburg entry inh	Pf growth 96h
CC12C(=O)OC(=O)C1(C)C1CCC2O1 (stereo unspecified)	/	/	2.9µM*	/	3.3µM*	/
FC(F)(F)c1cccc(Cc2noc(CN3CCC(c4ccncc4)CC3)n2)c1	?	?	?	-80*	?	?
CC1=C(c2ccc(F)cc2)S(=O)(=O)N=C1N1CCC(C(=O)NCCc2ccco2)CC1	/	/	6%[46.1 µM]	-5	/	/
COc1ccc(Cc2c(-c3ccccc3)nc3c(C)cc(Br)cn23)c(C)c1	/	/	/	14	/	/
S=C(NCCc1ccccc1)Nc1ccc(Nc2ccccc2)cc1	11µM*	?	?	-27	?	-3%
CCCSc1oc(-c2cccs2)nc1S(=O)(=O)c1ccc(C)cc1	/	/	10%[46.1 µM]	-24	-9%[46.1 µM]	/
Cc1ccc(CNC(=O)c2cc(S(=O)(=O)N3CCCCC3)ccc2N2CCOCC2)cc1	?	8.3µM*	?	-35	-22%	?
CCOc1ccc(CCNC(=O)Cn2c(-c3cccs3)cc3ccccc32)cc1	/	/	-20%[46.1 µM]	-17	/	/
O=C(Nc1ccc(F)cc1)Nc1cccc(Br)c1	-27%	/	/	-88*	/	/
CC(C)OCc1cc(CN2CCN(c3ccccc3)CC2)c(O)c2ncccc12	/	/	?	-70*	?	/
COc1ccc(Oc2c(C(F)(F)F)oc3c(CN4CCCC(C)C4)c(O)ccc3c2=O)cc1 (stereo unspecified)	/	/	14%[46.1 µM]	-61*	-4%[46.1 µM]	/
c1ccc(C2=Nn3c(nnc3-c3cccs3)SC2)cc1	?	-12%	-13%	69	-1%[14.2 µM]	3%
Cn1cnc2c1c(=O)n(Cc1ccc(Cl)cc1Cl)c(=O)n2C	-2%	-6%	/	18	/	9.3µM*
COc1ccc(CNC(=S)N/N=C(/C)c2ccccc2)cc1	1%	42%	14µM*	-2	?	-18%
O=C1/C(=C/c2ccco2)SC(=S)N1C1CCS(=O)(=O)C1 (stereo unspecified)	-29%	?	/	?	/	77%
CNC(=O)c1cncc(C=Cc2c(C)cccc2C)c1	/	/	17%	/	/	/
Cc1ccc(C)c(S(=O)(=O)N2CCCOC2CNC(=O)C(=O)NCCc2ccco2)c1 (stereo unspecified)	0%	-5%	-1%	-12	-23%	13µM*
CC(=O)C1=C(C)N(Cc2ccccc2)C(=O)N[C@H]1c1ccc(Br)cc1	/	/	/	/	0%[14.2 µM]	/
CN(CC(=O)Nc1ccc(S(=O)(=O)N2CCOCC2)cc1)Cc1ccc(F)cc1	6%	?	/	-8	/	13µM*
NC(=O)c1cccc2cc3ccccc3cc12	11µM*	21%	?	?	-13%[46.1 µM]	?
CCCCNC(=O)Cn1ncc2c(C)n(Cc3cccc(Cl)c3)c(C)c2c1=O	/	/	-13%[46.1 µM]	-22	2%[46.1 µM]	/
C/C(CC(=O)Nc1ccc(Cl)c(C(F)(F)F)c1)=N\NC(=O)c1cccc(O)c1	-13%	12µM*	?	-15	?	-1%
CCOc1ccc(NC(=O)CN(C)C(=O)COc2cccc3c2OC(C)(C)C3)cc1OCC	?	13µM*	/	35	/	?
COc1ccc(C(CCN2CCOCC2)c2c(OC)cc(OC)c3ccc(=O)oc23)cc1 (stereo unspecified)	2.8µM*	/	/	-19	/	/
O=C(Nc1ccc(F)cc1)C(c1ccccc1)N1CCN(C(=O)c2ccco2)CC1 (stereo unspecified)	6%	/	-13%	-4	10%	?
SMILES	HCV inhibitor	Pf growth 48h	LASV entry inh	HCMV inh	Marburg entry inh	Pf growth 96h
COc1ccc(CN2C[C@H]3CON(C)[C@H]3C[C@H]2c2ccc(-c3ccccc3)cc2)cc1	/	/	/	-4	/	/
CCc1cccc(NC(=O)c2oc3ccc4c(c3c2C)C(=O)CC(C)(C)O4)c1	/	/	-1%[46.1 µM]	-60*	/	/
COc1ccc(S(=O)(=O)N(CC(=O)Nc2ccc(C)cc2)c2ccc(C)cc2)cc1OC	/	/	4%[46.1 µM]	6	/	/
Cc1ccc(C)c(NC(=O)c2cc(=O)c3cc(C)cc(C)c3o2)c1	/	/	15%[46.1 µM]	9	?	/
COc1cccc(-c2nnc(SCC(=O)OC(C)C)n2Cc2ccco2)c1	10%	-3%	-1%	?	?	7.4µM*
CC(=O)Nc1ccc(NC(=O)CCCn2nc(C)c3sc4ccccc4c3c2=O)cc1	/	/	5%[46.1 µM]	-17	2%[46.1 µM]	/
CCc1nn(C(C)C(=O)N2CCN(c3cccc(C(F)(F)F)c3)CC2)c(=O)c2cc3occc3n12 (stereo unspecified)	/	/	-3%[46.1 µM]	-8	?	/
COc1ccc(C(=O)OCC(=O)c2c[nH]c3ccccc23)cc1OC	-21%	15µM*	/	16	/	4.7µM*
O=C(OCn1ncc(Br)c(Br)c1=O)c1ccccc1Cl	?	-11%	11µM*	/	10µM*	/
N#C/C(=C\c1ccc(O)c([N+](=O)[O-])c1)c1nc2ccccc2s1	-5%	-15%	?	?	-1%[46.1 µM]	?
COc1ccc(-c2noc(Cc3ccccc3OC)n2)cc1	?	13%	1%	-21	15%	13µM*
